Screens: PubChem, National Center for Advancing Translational Sciences (NCATS)
LmPK inhibitor – qHTS Assay for Inhibitors of Leishmania Mexicana Pyruvate Kinase (LmPK); Q27686; actives 0.37% (n = 290,000); Potency, µM (top dose mostly 57.5 µM), without a hit: at the top dose activity change, negative = inhibition, most hits filed as inhibitors; AID 1721, 2009; purified LmPK, Kinase-Glo ATP luminescence, 1 h; also: potency is read from the fitted curve at half-maximal effect; % is scaled to controls: 0 for no effect and ±100 for the full control effect
Target sequence (Q27686 whole entry, looked up): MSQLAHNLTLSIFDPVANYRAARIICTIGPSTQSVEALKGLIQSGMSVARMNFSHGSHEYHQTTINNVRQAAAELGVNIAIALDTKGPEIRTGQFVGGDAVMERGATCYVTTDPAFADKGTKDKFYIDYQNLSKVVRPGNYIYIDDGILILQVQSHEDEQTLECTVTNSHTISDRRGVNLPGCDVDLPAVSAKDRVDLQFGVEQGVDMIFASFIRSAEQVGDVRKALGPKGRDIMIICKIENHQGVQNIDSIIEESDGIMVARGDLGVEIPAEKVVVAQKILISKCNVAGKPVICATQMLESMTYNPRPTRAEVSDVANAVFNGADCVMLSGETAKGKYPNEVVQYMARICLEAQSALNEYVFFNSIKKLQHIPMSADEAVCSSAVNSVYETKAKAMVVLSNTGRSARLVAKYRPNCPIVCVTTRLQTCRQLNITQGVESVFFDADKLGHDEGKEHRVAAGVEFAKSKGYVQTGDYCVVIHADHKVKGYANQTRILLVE
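qHTS format; LmPK 0.1 nM; substrates PEP 0.5 mM and ADP 0.1 mM. One-hour room-temperature incubation, then coupled luciferase luminescence; 0.5 nM enzyme wells mark activation.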
Sm TGR block – qHTS Assay for the Inhibitors of Schistosoma Mansoni Peroxiredoxins | Potency, µM (series often up to 114 µM), for the others: at the highest dose activity change, negative = inhibition, hits mostly inhibitors | actives 3% (n = 360,000) | purified TGR, DTNB reduction, TNB absorbance 405 nm; also: potency is read from the fitted curve at half-maximal effect; % is scaled to controls: 0 for no effect and ±100 for the full control effect; nearly all actives have a fitted effect of over 60% in size
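Kinetic colorimetric format: TGR-catalysed, NADPH-driven DTNB reduction monitored via TNB absorbance. Enzyme dispensed at 20 nM; compound exposure 15 min at room temperature before reaction start.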
Shiga toxin inh – A qHTS for Small Molecule Inhibitors of Shiga Toxin; Vero cells, Shiga toxin protein synthesis inhibition reporter; inhibition, % at 38.7 µM; actives 9.2% (n = 290,000); in the data active = inhibition mostly above about 28%, no sharp cut-off; inactive = mostly below about 43%; also: 0% is about no effect
FBPA Giardia inh – qHTS Assay for Inhibitors of Fructose-1,6-bisphosphate Aldolase from Giardia Lamblia | A8B2U2 | purified Giardia FBPA | Potency, µM (series often up to 59.6 µM), without a hit: at the highest dose activity, negative = inhibition, usual class: inhibitors | actives 0.71% (n = 290,000) | AID 2451, 2010; also: potency is read from the fitted curve at half-maximal effect; % is scaled to controls: 0 for no effect and ±100 for the full control effect; nearly all actives have a fitted effect of over 55% in size
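40 nM FBPA preincubated 10 min at RT with compound (up to 57.5 uM final), then substrate plus GAPDH/TPI/NAD/arsenate coupling and diaphorase/resazurin added. Fluorescence read after 20 min at RT, 525/598 nm.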
TbPYK inhibitor – qHTS of Trypanosoma Brucei Inhibitors. Potency, µM (highest dose often 76.8 µM), inactives show top-dose activity, negative = inhibition, most hits filed as inhibitors. actives 0.12% (n = 410,000). pyruvate kinase (Trypanosoma brucei), Q57TT1. TbPYK enzyme, Kinase-Glo Plus ATP luminescence, 45 min. AID 624173, 2012; also: potency is read from the fitted curve at half-maximal effect; % is scaled to controls: 0 for no effect and ±100 for the full control effect; nearly all actives have a fitted effect of over 50% in size
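Glycolytic pyruvate kinase of T. brucei was incubated with substrate, test compound and 130 uM ADP for 45 minutes at room temperature. Luminescent Kinase-Glo Plus signal was measured after 10 minutes.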
CHX counter – Cycloheximide Counterscreen for Small Molecule Inhibitors of Shiga Toxin; actives 12% (n = 300,000); cell reporter, cycloheximide protein synthesis inhibition counterscreen; AID 2314, 2010; max response, %; in the data active = max response mostly above about 13%, no sharp cut-off; inactive = mostly below about 14%; also: read at 38.3 µM for the half of the compounds with a filed dose; 0% is about no effect
An asterisk follows results filed as active; ? = inconclusive; . = no result shown; [ ] = dose if it differs, or a comment. Many of the other results were omitted from the sample, so hits are more common in it than they were. Unless noted, calls follow the shape of the dose curve; as a rule, active = well fitted curve in the direction sought with a large enough effect; inconclusive = small, poorly fitted or top-dose-only effect, or another doubt; inactive = no such curve, though single readings can be large; an effect the other way counts as inactive or inconclusive.

SMILES	LmPK inhibitor	Sm TGR block	Shiga toxin inh	FBPA Giardia inh	TbPYK inhibitor	CHX counter
COC(=O)c1ccccc1NC(=O)COC(=O)/C=C/c1ccco1	-4%	25µM*	-8	-1%	-1%	-2
Cc1ccc(-n2c(=S)[nH]c3c(oc4ccccc43)c2=O)cc1C	-1%	-15%	27*	12%	-11%	13*
Cc1occc1C(=O)NNC(=O)c1ccccc1F	?	7%	40	0%	-7%	23*
COc1ccc(NC(=O)c2ccccc2NC(=O)CN2CCCCCC2)cc1	.	-10%	.	.	0%	.
CC(C)COc1ccc(-c2nnc(-c3ccco3)o2)cc1	0%	-19%	37	-1%	0%	30*
COc1ccc2nc(/C(C#N)=C\c3ccc(Oc4ccc([N+](=O)[O-])cn4)cc3)[nH]c2c1	-4%	-13%	-5	2%	-6%	-6
O=C(CCNC(=O)c1ccc(Cl)cc1)Nc1nc2ccccc2[nH]1	.	.	.	.	-8%	.
COc1cc(OC)c(N(C)C(=O)c2sc3nc4n(c(=O)c3c2C)CCCCC4)cc1Cl	.	-19%	.	.	-4%	.
Cc1ccsc1/C=N/NC(=O)Nc1ccccc1	-2%	-4%	57*	-3%	4%	31*
Cc1ccc(N2CCN(C(=O)c3c(C)oc4ncn(CC(C)C)c(=O)c34)CC2)c(C)c1	.	5%	.	.	-1%	.
COc1ccccc1C(=O)Nc1ccc2c(c1)CC1(C(=O)N(C)C(=O)N(C)C1=O)C1CCCN21 (configuration not stated)	-10%	35µM*	-6	.	-29%	-9
O=C(c1csnn1)N1CCC2(CC1)CN(c1ccncc1)C2	.	.	.	-8%	-9%	.
COc1ccc(-n2nc(N)c(C(N)=O)n2)cc1	-5%	5%	39	2%	-18%	33*
OCCN(/C=N/c1nc(-c2ccc(Br)cc2)cs1)CCO	3%	2%	64*	-3%	28%	30*
COc1cccc(/C=C2\SC(=S)N(N3CCOCC3)C2=O)c1OC	-1%	-17%	15	-4%	-12%	23*
O=C(NN=C1CCCCCC1)c1ccc(Cl)s1	4%	6%	12	-7%	3%	10
O=C(Nc1ccc(F)cc1F)c1ccc(-n2cccn2)c([N+](=O)[O-])c1	-9%	45µM*	16	-25%	-2%	16
COc1ccc(Cl)cc1-c1nc(-c2ccncc2)no1	-1%	7%	21	1%	2%	2
CC1CCN(S(=O)(=O)c2ccc3c(c2)oc(=O)n3CC(=O)NCc2ccc(F)cc2)CC1	.	0%	.	.	4%	.
c1ccc(CCn2nnnc2CN2CCCc3ccccc32)cc1	6%	-36%	4	-11%	5%	-3
c1ccc(COc2cccc(CNCc3cccnc3)c2)cc1	-1%	.	13	-8%	2%	9
CCOC(=O)C1=C(CN2CCN(c3ccc(OC)cc3)CC2)NC(=O)NC1c1ccc(OC)cc1 (configuration not stated)	.	-21%	.	.	-2%	.
COCCNC(=O)/C(C#N)=C/C=C/c1ccccc1[N+](=O)[O-]	5%	-6%	21	-23%	-9%	17*
Oc1ccc(-c2csc(Nc3cccc4ccccc34)n2)cc1O	-16%	?	11	?	-19%	8
Cc1ccc(Cn2ccn(Cc3ccccc3C)c(=O)c2=O)cc1	.	1%	.	.	1%	.
SMILES	LmPK inhibitor	Sm TGR block	Shiga toxin inh	FBPA Giardia inh	TbPYK inhibitor	CHX counter
COc1ccccc1CNc1ncncc1-c1ccc(C(=O)N(C)C)cc1	.	.	.	-6%	.	.
COc1ccc(Nc2oc(-c3ccccc3)nc2C#N)cc1	-2%	6%	70*	0%	-1%	14*
Cc1ccc2[nH]c(=O)c(-c3nc4cc(C)ccn4c3NCc3ccco3)cc2c1	-2%	0%	23	3%	-1%	24*
Cc1ccc(S(=O)(=O)/N=C2\C(=O)c3ccccc3C([O-])=C2n2cc[n+](CCC(C)C)c2)cc1	-6%	-18%	-2	-25%	-6%	2
CC(C)c1ccc(/C=C/C(=O)NC(=S)Nc2ccc(CN3CCOCC3)cc2)cc1	5%	-2%	12	1%	3%	15*
c1ccc2c(c1)Nc1nccnc1S2	3%	-16%	128*	?	?	28*
N#Cc1ccccc1OCC(=O)N1CCN(c2ccccc2F)CC1	.	8%	.	.	-1%	.
CCOc1ccc(/C=C/C(=O)NCc2ccccc2)cc1	1%	-2%	30	-2%	-8%	20*
Cc1ccccc1C(=O)Oc1ccc(-c2csnn2)cc1	4%	3%	21	0%	-5%	22*
NCCCn1c(C(=O)c2cc(Cl)c(N)c(Cl)c2)c2ccc([N+](=O)[O-])cc2[n+]1[O-]	.	40µM*	.	.	0%	.
S=c1[nH]nc(-c2n[nH]c3c2CCC3)n1/N=C/C=C/c1ccco1	6%	11µM*	-7	?	-31%	-1
Cc1ccc2[nH]c(C(=O)N3CCCCC3)cc2c1	1%	2%	.	-1%	-9%	26*
CN1CCN(C(=O)C(=O)Nc2c3c(nn2-c2ccc(F)cc2)CSC3)CC1	.	-34%	.	.	-2%	.
Cc1ccc(C=Nc2ccc(N(C)C)cc2)o1	?	-36%	109*	?	-6%	24*
COc1cccc(-c2nc(NC3CC3)c3ccccc3n2)c1	.	.	.	-25%	.	.
N#C/C(=C\c1ccc([N+](=O)[O-])cc1)c1nc(C2CC2)cs1	0%	4%	15	-2%	0%	21*
Cc1oc2ncnc(N3CCCCC3)c2c1C(=O)N1CCN(c2cccc(C(F)(F)F)c2)CC1	.	7%	.	.	-3%	.
COC(=O)c1ccc(OCCOc2ccc(C(=O)OC)cc2)cc1	10%	15%	13	-2%	-1%	2
O=C(c1ccc(Br)cc1)c1coc2ccc(O)cc12	.	.	.	.	0%	.
CC(C)C[C@@H](CC(=O)N[C@@H](CCC(=O)O)CC(=O)O)NC(=O)[C@@H]1CNCC[C@H]1NC(=O)C[C@H](CCCN)NC(=O)C[C@H](Cc1c[nH]c2ccccc12)NC(=O)[C@@H]1CCCC[C@H]1N	.	.	.	-20%	.	.
COC(=O)[C@@]12CCCCN1[C@H](c1ccc(-c3ccc(F)cc3)cc1)[C@@H]1C(=O)N(C)C(=O)[C@@H]12	.	?	.	.	0%	.
O=C(c1ccccc1)N1CCCCC(Sc2nnc3ccccn23)C1=O (configuration not stated)	2%	-3%	-11	0%	1%	-6
